Data from PubChem BioAssay (Tox21).
Results filed as inconclusive are left out. The source made the active and inactive calls. Unless noted, calls follow the shape of the dose curve; as a rule, active = well fitted curve in the direction sought with a large enough effect in the repeat runs; inconclusive = weak or mixed curves; inactive = no such curve, though single readings can be large; an effect the other way counts as inactive or inconclusive.

Assays:
[1] = qHTS assay to identify small molecule antagonists of the glucocorticoid receptor (GR) signaling pathway - cell viability counter screen (AID 720693); also: nearly all actives have a fitted effect of over 55% in size
[2] = qHTS assay for identifying genotoxic compounds that show differential cytotoxicity against isogenic chicken DT40 cell lines with known DNA damage response pathways - Rev3 mutant cell line (AID 743014); also: nearly all actives have a fitted effect of over 55% in size
[3] = qHTS assay for identifying genotoxic compounds that show differential cytotoxicity against isogenic chicken DT40 cell lines with known DNA damage response pathways - Rad54/Ku70 mutant cell line (AID 743015); also: nearly all actives have a fitted effect of over 60% in size
[4] = qHTS assay to identify small molecule antagonists of the androgen receptor (AR) signaling pathway - cell viability counter screen (AID 743033; also: nearly all actives have a fitted effect of over 45% in size)
[5] = qHTS assay to identify small molecule antagonists of the androgen receptor (AR) signaling pathway using the MDA cell line - cell viability counter screen (AID 743041; also: nearly all actives have a fitted effect of over 45% in size)
Method in brief: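 qHTS viability read-out; MDA-kb2 AR-luc; R1881-stimulated; 16 h exposure at 37C, 0% CO2; CellTiter-Fluor, 30 min; fluorescence intensity.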

[6] = qHTS assay to identify small molecule antagonists of the thyroid receptor (TR) signaling pathway - cell viability counter screen (AID 743064); also: nearly all actives have a fitted effect of over 50% in size
Method in brief: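 GH3.TRE-Luc cells, 4 h pre-plating; cpd + T3 1 nM final; 37 °C 23.5 h; CellTiter-Fluor 30 min; fluorescence read.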

[7] = qHTS assay to identify small molecule antagonists of the thyroid receptor (TR) signaling pathway (AID 743065); also: series mostly up to about 70 µM; nearly all actives have a fitted effect of over 55% in size
Method in brief: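 GH3.TRE-Luc rat pituitary cells carrying two TR response elements driving luciferase were plated for 4 h, given compound plus 1 nM T3 (final), and incubated 23.5 h at 37 C. ONE-Glo luminescence measured reporter inhibition; CellTiter-Fluor fluorescence tracked cytotoxicity.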

[8] = test system: thyroid hormone receptor (rat, GH3 cells); test: qHTS assay to identify small molecule agonists of the thyroid receptor (TR) signaling pathway (AID 743066; calls by dose curve)
[9] = target: Estrogen receptor (Homo sapiens) (UniProt P03372); test: qHTS assay to identify small molecule antagonists of the estrogen receptor alpha (ER-alpha) signaling pathway (AID 743069; active = well fitted curve in the direction sought with a large enough effect in the signal ratio in the repeat runs, not every such curve was filed as active; the % refers to the signal ratio)
Method in brief: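 Screening used a UAS-driven beta-lactamase reporter integrated into HEK293 cells expressing ER-alpha, stimulated with 17beta-estradiol alongside test compounds over 18 hr at 37C; signal came from LiveBLAzer B/G FRET fluorescence.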

[10] = qHTS assay to identify small molecule antagonists of the estrogen receptor alpha (ER-alpha) signaling pathway - cell viability counter screen (AID 743074; calls by dose curve; also: nearly all actives have a fitted effect of over 45% in size)
[11] = target: Estrogen receptor (Homo sapiens) (UniProt P03372); test: qHTS assay to identify small molecule agonists of the estrogen receptor alpha (ER-alpha) signaling pathway (AID 743075; calls by dose curve)
[12] = target: Estrogen receptor (Homo sapiens) (UniProt P03372); test: qHTS assay to identify small molecule agonists of the estrogen receptor alpha (ER-alpha) signaling pathway using the BG1 cell line (AID 743079); also: nearly all actives have a fitted effect of over 20% in size
[13] = qHTS assay to identify small molecule antagonists of the estrogen receptor alpha (ER-alpha) signaling pathway using the BG1 cell line (AID 743080; calls by dose curve;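 also: BG1 cells stimulated with 17beta-estradiol alongside compound; series mostly up to about 70 µM; nearly all actives have a fitted effect of over 25% in size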)
Method in brief: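 Endogenous full-length ER-alpha in BG1-Luc-4E2 cells drives a stably integrated 4×ERE luciferase gene; compounds were tested against 17beta-estradiol over 21.5 h, with luminescence and multiplexed viability fluorescence recorded.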

[14] = qHTS assay to identify small molecule antagonists of the estrogen receptor alpha (ER-alpha) signaling pathway using the BG1 cell line - cell viability counter screen (AID 743081);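 also: compound given together with 17beta-estradiol as the ER stimulus; series mostly up to about 70 µM; nearly all actives have a fitted effect of over 45% in size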
Aromatase (Homo sapiens) = Aromatase (Homo sapiens) (UniProt P11511); test: qHTS assay to identify aromatase inhibitors (AID 743083); also: series mostly up to about 70 µM; nearly all actives have a fitted effect of over 55% in size
[15] = target: Androgen receptor (Homo sapiens) (UniProt P10275); test: qHTS assay to identify small molecule antagonists of the androgen receptor (AR) signaling pathway (AID 743035; active = well fitted inhibition curve with a large enough effect in the signal ratio in the repeat runs, not every such curve was filed as active; the % refers to the signal ratio)
Method in brief: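 Reporter HEK293 cells were exposed to compounds and R1881 overnight (16 h, 37C); beta-lactamase activity was then quantified by FRET fluorescence.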

[16] = target: Androgen receptor (Homo sapiens) (UniProt P10275); test: qHTS assay to identify small molecule agonists of the androgen receptor (AR) signaling pathway (AID 743036; active = well fitted activation curve with a large enough effect in the signal ratio in the repeat runs, with a control signal flat, not every such curve was filed as active; the % refers to the signal ratio)
Method in brief: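 AR-bla HEK293 cells, 2,000/well; 4 h preincubation 37C/5% CO2; compound (DMSO) 16 h at 37C; LiveBLAzer B/G FRET substrate 2 h RT; fluorescence intensity read-out.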

[17] = target: Androgen receptor (Homo sapiens) (UniProt P10275); test: qHTS assay to identify small molecule antagonists of the androgen receptor (AR) signaling pathway using the MDA cell line (AID 743042; also: nearly all actives have a fitted effect of over 55% in size)
Method in brief: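 MDA-kb2 cells (human breast carcinoma, stably carrying an MMTV-luciferase reporter responsive to AR and GR) were plated at 3,000 cells/well and preincubated 5 hr at 37C, then given compound plus R1881 agonist for 16 h. ONE-Glo luminescence was read.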

Measured: Potency

Chain of Estrogen receptor (Homo sapiens) (P03372 whole entry, looked up): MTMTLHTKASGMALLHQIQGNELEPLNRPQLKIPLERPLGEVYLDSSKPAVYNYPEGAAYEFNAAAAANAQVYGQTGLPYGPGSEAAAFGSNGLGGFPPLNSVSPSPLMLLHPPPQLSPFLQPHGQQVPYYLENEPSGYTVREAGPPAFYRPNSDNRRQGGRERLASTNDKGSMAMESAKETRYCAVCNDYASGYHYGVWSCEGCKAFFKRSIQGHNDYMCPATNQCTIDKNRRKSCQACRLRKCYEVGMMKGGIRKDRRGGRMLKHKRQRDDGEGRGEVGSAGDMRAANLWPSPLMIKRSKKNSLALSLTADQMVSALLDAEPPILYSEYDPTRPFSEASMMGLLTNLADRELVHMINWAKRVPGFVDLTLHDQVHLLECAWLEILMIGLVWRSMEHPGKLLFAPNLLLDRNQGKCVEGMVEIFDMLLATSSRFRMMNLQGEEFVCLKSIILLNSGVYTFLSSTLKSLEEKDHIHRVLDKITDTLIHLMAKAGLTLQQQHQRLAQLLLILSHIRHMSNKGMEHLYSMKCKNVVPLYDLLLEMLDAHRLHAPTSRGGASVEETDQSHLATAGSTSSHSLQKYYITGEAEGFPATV
Chain of Aromatase (Homo sapiens) (P11511 whole entry, looked up): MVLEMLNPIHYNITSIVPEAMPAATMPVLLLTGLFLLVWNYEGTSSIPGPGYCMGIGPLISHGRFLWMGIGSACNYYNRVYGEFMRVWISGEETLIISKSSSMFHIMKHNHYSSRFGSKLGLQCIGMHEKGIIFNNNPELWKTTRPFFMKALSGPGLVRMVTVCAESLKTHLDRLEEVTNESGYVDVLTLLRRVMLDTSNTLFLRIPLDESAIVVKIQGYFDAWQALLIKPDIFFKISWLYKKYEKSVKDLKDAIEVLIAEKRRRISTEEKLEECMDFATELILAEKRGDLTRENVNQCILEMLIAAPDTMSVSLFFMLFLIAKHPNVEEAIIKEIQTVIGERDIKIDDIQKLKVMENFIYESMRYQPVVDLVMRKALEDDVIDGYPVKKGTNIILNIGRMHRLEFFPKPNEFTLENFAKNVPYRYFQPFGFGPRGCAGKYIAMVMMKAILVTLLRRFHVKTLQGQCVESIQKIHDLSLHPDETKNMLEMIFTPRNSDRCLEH
Chain of Androgen receptor (Homo sapiens) (P10275 whole entry, looked up): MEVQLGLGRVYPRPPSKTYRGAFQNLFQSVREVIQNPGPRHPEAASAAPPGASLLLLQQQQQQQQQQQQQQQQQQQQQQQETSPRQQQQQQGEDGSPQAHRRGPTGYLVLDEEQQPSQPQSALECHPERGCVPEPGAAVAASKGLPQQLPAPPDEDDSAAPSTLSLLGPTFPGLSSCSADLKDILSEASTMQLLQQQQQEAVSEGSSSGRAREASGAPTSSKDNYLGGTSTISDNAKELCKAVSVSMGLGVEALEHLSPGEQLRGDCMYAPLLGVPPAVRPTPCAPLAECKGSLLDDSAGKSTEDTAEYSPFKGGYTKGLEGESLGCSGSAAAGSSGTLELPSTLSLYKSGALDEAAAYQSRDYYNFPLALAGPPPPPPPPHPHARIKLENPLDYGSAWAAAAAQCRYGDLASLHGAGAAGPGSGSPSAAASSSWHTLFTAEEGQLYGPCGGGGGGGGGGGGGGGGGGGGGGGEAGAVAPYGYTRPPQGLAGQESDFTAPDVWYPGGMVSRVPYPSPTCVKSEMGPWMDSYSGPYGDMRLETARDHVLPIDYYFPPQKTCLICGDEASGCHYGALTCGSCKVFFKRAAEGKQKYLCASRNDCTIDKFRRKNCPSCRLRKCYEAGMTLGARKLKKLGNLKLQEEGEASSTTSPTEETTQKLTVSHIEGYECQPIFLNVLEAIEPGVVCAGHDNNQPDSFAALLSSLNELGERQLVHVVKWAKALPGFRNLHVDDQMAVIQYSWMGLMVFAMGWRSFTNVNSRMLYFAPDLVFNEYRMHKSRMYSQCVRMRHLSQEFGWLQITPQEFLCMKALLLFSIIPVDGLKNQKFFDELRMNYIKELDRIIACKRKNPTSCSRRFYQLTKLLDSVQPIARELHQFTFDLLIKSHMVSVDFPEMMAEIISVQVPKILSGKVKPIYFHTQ

CC(C)N1C(=O)c2ccccc2C1=O
inactive: [1] | [2] | [3] | [4] | [5] | [6] | [7] | [8] | [9] | [10] | [11] | [12] | [13] | [14] | Aromatase (Homo sapiens)

CC(C)COC(=O)C(C)C
inactive: [1] | [2] | [3] | [4] | [5] | [7] | [8] | [9] | [10] | [11] | [12] | [13] | [14] | Aromatase (Homo sapiens)

CCCCC=O
inactive: [1] | [2] | [3] | [4] | [5] | [6] | [7] | [8] | [10] | [14]

CCCC(C)CO (stereo unspecified)
inactive: [1] | [2] | [3] | [4] | [15] | [16] | [5] | [17] | [7] | [8] | [10] | [14] | Aromatase (Homo sapiens)

NC(=O)Nc1nc2ccccc2[nH]1
inactive: [1] | [2] | [3] | [4] | [5] | [6] | [7] | [8] | [9] | [10] | [11] | [12] | [13] | [14] | Aromatase (Homo sapiens)

O=C(O)CCNC(=O)c1ccc(N=Nc2ccc(O)c(C(=O)O)c2)cc1
inactive: [1] | [2] | [3] | [4] | [5] | [6] | [7] | [8] | [9] | [10] | [11] | [12] | [13] | Aromatase (Homo sapiens)

CC(=O)CCc1ccc(O)cc1
inactive: [1] | [2] | [3] | [4] | [5] | [6] | [7] | [8] | [9] | [10] | [11] | [12] | [13] | [14] | Aromatase (Homo sapiens)

OCC(O)[C@@H](O)[C@H](O)[C@H](O)CO[C@H]1O[C@H](CO)[C@@H](O)[C@H](O)[C@H]1O (stereo partly specified)
inactive: [1] | [2] | [3] | [4] | [5] | [6] | [7] | [8] | [10] | [14] | Aromatase (Homo sapiens)

O=[N+]([O-])c1ccc(Oc2ccc([N+](=O)[O-])cc2)cc1
inactive: [1] | [2] | [3] | [4] | [6] | [7] | [8] | [9] | [10] | [11] | [12] | [13] | [14] | Aromatase (Homo sapiens)

CC(C)CCOC(=O)CC(C)C
inactive: [1] | [2] | [3] | [4] | [5] | [6] | [7] | [8] | [9] | [10] | [11] | [12] | [13] | [14] | Aromatase (Homo sapiens)
